# Biological target: T1, Methionyl-tRNA synthetase, putative (Leishmania donovani (strain BPK282A1)) (UniProt E9BF75)
# T1 sequence (whole entry): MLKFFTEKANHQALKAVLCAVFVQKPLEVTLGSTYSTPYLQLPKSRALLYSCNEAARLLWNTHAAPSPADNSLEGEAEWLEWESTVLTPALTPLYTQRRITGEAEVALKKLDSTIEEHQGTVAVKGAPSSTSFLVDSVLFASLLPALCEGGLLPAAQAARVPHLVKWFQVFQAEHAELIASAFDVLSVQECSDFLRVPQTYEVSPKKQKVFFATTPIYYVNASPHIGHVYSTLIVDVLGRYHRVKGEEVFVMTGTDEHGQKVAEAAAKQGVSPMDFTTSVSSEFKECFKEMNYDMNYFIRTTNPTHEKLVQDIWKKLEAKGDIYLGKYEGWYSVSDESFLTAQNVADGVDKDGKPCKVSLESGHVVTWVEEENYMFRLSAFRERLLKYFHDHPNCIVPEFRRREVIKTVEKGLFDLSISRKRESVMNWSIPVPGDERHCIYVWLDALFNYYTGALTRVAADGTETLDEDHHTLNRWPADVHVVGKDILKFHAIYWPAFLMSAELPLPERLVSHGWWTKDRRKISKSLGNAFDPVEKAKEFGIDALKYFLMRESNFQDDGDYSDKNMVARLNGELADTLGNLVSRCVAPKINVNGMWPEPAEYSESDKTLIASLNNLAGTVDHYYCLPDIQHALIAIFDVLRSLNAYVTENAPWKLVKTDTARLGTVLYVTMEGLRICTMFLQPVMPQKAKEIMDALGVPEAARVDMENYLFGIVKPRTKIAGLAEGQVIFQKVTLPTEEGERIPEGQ
# Test: Leishmania donovani Methionine tRNA synthetase (LdMetRS):v7. Dose response assay
# Type: functional
# Design: conc 80 nM, time 150 minutes
structure (smiles),measurement,setting,value
Clc1cc(Cl)cc(CNCc2ccc3[nH]ncc3c2)c1,PXC50,"BOTTOM 1.106249154, HILLSLOPE 1.041028332, MAX_EFFECT 65.20076482, TOP 65.36183651",3.99
OCCNc1ccnc(Nc2ccc(F)c(F)c2)n1,PXC50,"BOTTOM 2.684604701, HILLSLOPE 0.866541634, MAX_EFFECT 62.24299065, TOP 102.5858947",4.2
Clc1cc(Cl)cc(CNCc2ccc3[nH]ccc3c2)c1,PXC50,"BOTTOM 7.303470977, HILLSLOPE 1.421171765, MAX_EFFECT 85.85086042, TOP 90.87319761",4.04
OCCCNc1ccnc(Nc2ccc(F)c(F)c2)n1,PXC50,"BOTTOM 8.063501062, HILLSLOPE 0.925044522, MAX_EFFECT 61.50943396, TOP 93.0681126",4.25
Cn1ncc2c(NCCO)nc(Nc3cccc(F)c3)nc21,PXC50,"BOTTOM 8.925751042, HILLSLOPE 1.252459196, MAX_EFFECT 66.66666667, TOP 81.92338456",4.47
OCCNc1ccnc(Nc2cccc(C(F)(F)F)c2)n1,PXC50,"BOTTOM -3.630779809, HILLSLOPE 0.738811655, MAX_EFFECT 60.88631985, TOP 100.0",4.28
COc1cc(Nc2ncccc2S(N)(=O)=O)cc(C(F)(F)F)c1,PXC50,MAX_EFFECT 0.199600798,< 4
Cn1ncc2c(NC3COC3)nc(Nc3ccc(F)c(F)c3)nc21,PXC50,MAX_EFFECT 2.264150943,< 4
COC(=O)c1ccc(OC)c(NC(=O)N2CCOc3ccccc32)c1,PXC50,MAX_EFFECT 3.018867925,< 4
C[C@@H](CO)Nc1ccnc(Cl)n1,PXC50,MAX_EFFECT 3.177570093,< 4
COc1ccccc1NC(=O)Nc1cnccc1OC,PXC50,MAX_EFFECT 4.905660377,< 4
OCCNc1nccc(Nc2ccc(F)c(F)c2)n1,PXC50,MAX_EFFECT 5.420560748,< 4
COc1ccccc1NC(=O)Nc1cc(C(=O)O)ccc1OC,PXC50,MAX_EFFECT 5.794392523,< 4
Cn1c(NC(=O)Nc2ccccc2Cl)nc2ccccc21,PXC50,MAX_EFFECT 5.925925926,< 4
COc1ccccc1NC(=O)Nc1ccn(C)n1,PXC50,MAX_EFFECT 6.168224299,< 4
C[C@@H](CO)Nc1nccc(Cl)n1,PXC50,MAX_EFFECT 6.91588785,< 4
NS(=O)(=O)c1cccnc1NC1CCCCC1,PXC50,MAX_EFFECT 6.986027944,< 4
Cn1ncc2c(NCCO)nc(NCCCO)nc21,PXC50,MAX_EFFECT 7.543520309,< 4
COc1ccc(OC)c(NC(=O)N2CCOc3ccc(C)cc32)c1,PXC50,MAX_EFFECT 7.777777778,< 4
CN1CCC(CNCc2cc(Cl)cc(Cl)c2)CC1,PXC50,MAX_EFFECT 8.986615679,< 2.7
COc1ccccc1CNC(=O)Nc1ccccc1OC,PXC50,MAX_EFFECT 9.158878505,< 4
Clc1cc(Cl)cc(NCCc2ccccc2)c1,PXC50,MAX_EFFECT 9.751434034,< 2.7
COc1cc(NC(=O)c2cccs2)c2ncccc2c1,PXC50,MAX_EFFECT 11.11111111,< 4
OCCCNc1nccc(Nc2ccc(F)c(F)c2)n1,PXC50,MAX_EFFECT 15.09433962,< 4
COc1ccccc1NC(=O)Nc1cccc(N)c1,PXC50,MAX_EFFECT 17.00934579,< 4
Cn1ncc2c(NCCO)nc(NC3CCOCC3)nc21,PXC50,MAX_EFFECT 17.34104046,< 4
COc1ccccc1NC(=O)Nc1nn(C)c2cccc(OC)c12,PXC50,MAX_EFFECT 17.77777778,< 4
CN1CCn2cc/c(=N\c3ccc(F)c(F)c3)nc21,PXC50,MAX_EFFECT 18.13084112,< 4
Clc1cc(Cl)cc(NC2COC2)c1,PXC50,MAX_EFFECT 18.9292543,< 2.7
Cc1cnn(C)c1CNCc1cc(Cl)cc(Cl)c1,PXC50,MAX_EFFECT 20.07648184,< 2.7
COc1ccccc1NC(=O)NC1CCCCC1,PXC50,MAX_EFFECT 21.47001934,< 4
Clc1cc(Cl)cc(CNCc2cccnc2)c1,PXC50,MAX_EFFECT 23.51816444,< 2.7
Cc1cc(CNCc2cc(Cl)cc(Cl)c2)no1,PXC50,MAX_EFFECT 24.66539197,< 2.7
C[C@@H](CO)Nc1ccnc(Nc2cccc(F)c2)n1,PXC50,MAX_EFFECT 30.05780347,< 4
CC(NCc1cc(Cl)cc(Cl)c1)C1CCCN(C(=O)OC(C)(C)C)C1 (stereo unspecified),PXC50,MAX_EFFECT 36.52007648,< 2.7
COc1ccncc1NC(=O)N1CCCc2ccccc21,PXC50,MAX_EFFECT 36.98113208,< 4
Cn1ncc2c(NCCO)nc(NCCn3cccn3)nc21,PXC50,MAX_EFFECT 36.99421965,< 4
CCNc1nc(C#N)nc(Nc2ccccc2)n1,PXC50,MAX_EFFECT 38.88888889,< 4
Cn1ncc2c(NC3CC3)nc(Nc3ccc(F)c(F)c3)nc21,PXC50,MAX_EFFECT 47.9245283,< 4
O=c1nc(NCCCNC2CCOc3c(Cl)cc(Cl)cc32)[nH]c2ccccc12 (stereo unspecified),PXC50,"BOTTOM 1.104460677, HILLSLOPE 1.218727258, MAX_EFFECT 102.5925926, TOP 101.9327021",6.05
Cn1ncc2c(NC3CCCC(O)C3)nc(Nc3ccc(F)c(F)c3)nc21 (stereo unspecified),PXC50,"BOTTOM 4.828241924, HILLSLOPE 1.003842691, MAX_EFFECT 77.73584906, TOP 90.35664451",4.76
Cn1ncc2c(NC3CCOC3)nc(Nc3ccc(F)c(F)c3)nc21 (stereo unspecified),PXC50,"BOTTOM 7.395126545, HILLSLOPE 0.941646955, MAX_EFFECT 86.79245283, TOP 90.65244752",5.1
C[C@H](CO)Nc1ccnc(Nc2ccc(F)c(F)c2)n1,PXC50,"BOTTOM -1.459719323, HILLSLOPE 0.865053746, MAX_EFFECT 69.36416185, TOP 100.0",4.44
Clc1cc(Cl)cc(NCc2cccnc2)c1,PXC50,"BOTTOM -6.720584862, HILLSLOPE 0.561777258, MAX_EFFECT 60.61185468, TOP 100.0",3.18
OCCNc1nccc(Cl)n1,PXC50,MAX_EFFECT 0.560747664,< 4
Cc1noc(CCNc2nc(NCCO)c3cnn(C)c3n2)n1,PXC50,MAX_EFFECT 0.580270793,< 4
c1ccc(-c2nc(-n3cnnc3)c3ccccc3n2)cc1,PXC50,MAX_EFFECT 0.740740741,< 4
NS(=O)(=O)c1cccnc1Nc1cccc(F)c1,PXC50,MAX_EFFECT 1.518026565,< 4
NS(=O)(=O)c1cccnc1Nc1ccc(F)cc1,PXC50,MAX_EFFECT 1.518026565,< 4
C[C@@H](CO)Nc1nccc(Nc2ccc(F)c(F)c2)n1,PXC50,MAX_EFFECT 2.697495183,< 4
NS(=O)(=O)c1cccnc1Nc1cccc(O)c1,PXC50,MAX_EFFECT 3.333333333,< 4
Cn1ncc2c(NCCO)nc(NCCO)nc21,PXC50,MAX_EFFECT 3.795066414,< 4
Cc1cccc(Nc2ncccc2S(N)(=O)=O)c1,PXC50,MAX_EFFECT 4.448742747,< 4
Cn1ncc2c(NCCO)nc(NCc3ccccc3)nc21,PXC50,MAX_EFFECT 4.528301887,< 4
NS(=O)(=O)c1cccnc1Nc1ccc(O)cc1,PXC50,MAX_EFFECT 5.185185185,< 4
CC(C)Nc1nc(NCCO)c2cnn(C)c2n1,PXC50,MAX_EFFECT 5.313092979,< 4
COc1ccccc1NC(=O)Nc1nn(C)c2ccccc12,PXC50,MAX_EFFECT 5.420560748,< 4
COC(=O)c1ccc(OC)c(NC(=O)Nc2ccccc2OC)c1,PXC50,MAX_EFFECT 5.794392523,< 4
COC(=O)c1ccc(OC)c(NC(=O)N2CCCc3ccccc32)c1,PXC50,MAX_EFFECT 6.79245283,< 4
NS(=O)(=O)c1cccnc1NC1CCCC1,PXC50,MAX_EFFECT 6.986027944,< 4
OCCCNc1ccnc(Cl)n1,PXC50,MAX_EFFECT 7.32177264,< 4
